# Reference: the supplement of paper PMC8728848
# This excerpt belongs to a sample that is enriched for the strongest signals.
# What was measured:
# Assay in all cases: glycan array binding signal (z-score within array); higher = stronger binding
# Conditions in all cases: glycan notation: IUPAC condensed, linker removed
# [1] = test system: Fuc(a1-2)Gal6S(b1-4)Glc
# Method in brief: (§1)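 The binding signal is a Z-score computed within each array. Data were drawn from 3228 arrays in the Consortium for Functional Glycomics database, restricted to those with a known protein sequence. Scores were averaged over arrays of the same protein sequence at different concentrations or buffers, and over linkers, and negative values can be taken as non-binding.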
# [2] = test system: Fuc(a1-2)[Gal(a1-3)]Gal(b1-3)GalNAc
# Method in brief: as §1
# [3] = test system: Fuc(a1-2)[GalNAc(a1-3)]Gal(b1-3)GlcNAc(b1-2)Man(a1-3)[Fuc(a1-2)[GalNAc(a1-3)]Gal(b1-3)GlcNAc(b1-2)Man(a1-6)]Man(b1-4)GlcNAc(b1-4)GlcNAc
# Method in brief: as §1
# [4] = test system: Fuc(a1-2)[GalNAc(a1-3)]Gal(b1-3)GlcNAc(b1-2)Man(a1-3)[Fuc(a1-2)[GalNAc(a1-3)]Gal(b1-3)GlcNAc(b1-2)Man(a1-6)]Man(b1-4)GlcNAc(b1-4)[Fuc(a1-6)]GlcNAc
# Method in brief: as §1
# [5] = test system: Fuc(a1-2)[Gal(a1-3)]Gal(b1-4)[Fuc(a1-3)]Glc
# Method in brief: as §1
# [6] = test system: Fuc(a1-2)[GalNAc(a1-3)]Gal(b1-4)GlcNAc(b1-2)Man(a1-3)[Fuc(a1-2)[GalNAc(a1-3)]Gal(b1-4)GlcNAc(b1-2)Man(a1-6)]Man(b1-4)GlcNAc(b1-4)[Fuc(a1-6)]GlcNAc
# Method in brief: as §1
# [7] = test system: Fuc(a1-2)[Gal(a1-3)]Gal(b1-4)GlcNAc
# Method in brief: as §1
# [8] = test system: Fuc(a1-2)[Gal(a1-3)]Gal(b1-4)[Fuc(a1-3)]GlcNAc
# Method in brief: as §1
# [9] = test system: Fuc(a1-2)Gal6S(b1-4)Glc6S
# Method in brief: as §1
# [10] = test system: Fuc(a1-2)Gal
# Method in brief: as §1
# [11] = test system: Fuc(a1-2)[Gal(a1-3)]Gal(b1-3)GlcNAc
# Method in brief: as §1
# [12] = test system: Fuc(a1-2)[GalNAc(a1-3)]Gal(b1-4)GlcNAc(b1-2)Man(a1-3)[Fuc(a1-2)[GalNAc(a1-3)]Gal(b1-4)GlcNAc(b1-2)Man(a1-6)]Man(b1-4)GlcNAc(b1-4)GlcNAc
# Method in brief: as §1
# [13] = test system: Fuc(a1-2)Gal6S(b1-3)GlcNAc
# Method in brief: as §1
# [14] = test system: Fuc(a1-2)[Gal(a1-3)]Gal(b1-3)GlcNAc(b1-3)GalNAc
# Method in brief: as §1
# [15] = test system: Fuc(a1-2)[GalNAc(a1-3)]Gal(b1-3)GalNAc(a1-3)[Fuc(a1-2)]Gal(b1-4)GlcNAc
# Method in brief: as §1
# [16] = test system: Fuc(a1-2)[GalNAc(a1-3)]Gal(b1-3)GlcNAc
# Method in brief: as §1
# [17] = test system: Fuc(a1-2)[Gal(a1-3)]Gal(b1-3)GlcNAc(b1-6)GalNAc
# Method in brief: as §1
# [18] = test system: Fuc(a1-2)[Gal(a1-3)]Gal(b1-4)GlcNAc(b1-2)Man(a1-3)[Fuc(a1-2)[Gal(a1-3)]Gal(b1-4)GlcNAc(b1-2)Man(a1-6)]Man(b1-4)GlcNAc(b1-4)GlcNAc
# Method in brief: as §1
# [19] = test system: Fuc(a1-2)[Gal(a1-4)]Gal(b1-4)GlcNAc
# Method in brief: as §1
# [20] = test system: Fuc(a1-2)[GalNAc(a1-3)]Gal(b1-3)GalNAc(b1-3)Gal(a1-4)Gal(b1-4)Glc
# Method in brief: as §1
substance,measurement,setting,value
LcI (Legionella pneumophila),glycan array binding signal (z-score),[1],-0.438
same,glycan array binding signal (z-score),[2],-0.622
same,glycan array binding signal (z-score),[3],-0.301
same,glycan array binding signal (z-score),[4],-0.427
AgI/II Vhelical-GFP (Streptococcus mutans),glycan array binding signal (z-score),[5],-0.293
same,glycan array binding signal (z-score),[4],-0.218
same,glycan array binding signal (z-score),[6],-0.212
"SiiE (Salmonella typhimurium), A0A0H3NVH0",glycan array binding signal (z-score),[7],-0.344
same,glycan array binding signal (z-score),[8],-0.019
Actinohivin (Actinomycete K97),glycan array binding signal (z-score),[9],-0.121
same,glycan array binding signal (z-score),[10],-0.161
same,glycan array binding signal (z-score),[11],-0.173
same,glycan array binding signal (z-score),[4],0.857
same,glycan array binding signal (z-score),[12],-0.143
AgI/IIC123-GFP (Streptococcus mutans),glycan array binding signal (z-score),[13],4.98
same,glycan array binding signal (z-score),[14],-0.567
same,glycan array binding signal (z-score),[8],-0.047
same,glycan array binding signal (z-score),[15],-0.259
same,glycan array binding signal (z-score),[6],-0.549
"GspB (Streptococcus gordonii), Q939N5",glycan array binding signal (z-score),[11],-0.728
same,glycan array binding signal (z-score),[16],0.192
"BambL (Burhholderia ambifaria), Q0B4G1",glycan array binding signal (z-score),[10],5.01
Epa22,glycan array binding signal (z-score),[17],-0.605
same,glycan array binding signal (z-score),[18],-0.038
same,glycan array binding signal (z-score),[5],-0.341
same,glycan array binding signal (z-score),[19],1.84
same,glycan array binding signal (z-score),[20],-0.54
